Screens (PubChem BioAssay)
Hits are enriched below; roughly 4% of the tested compounds scored in any of these assays.
TWEAK-Fn14 inh: inhibitors of TWEAK-Fn14 interaction signaling; TWEAK-stimulated Fn14 reporter cells, luciferase luminescence, 8 h; inhibition, % at 10 µM; 360,000 compounds, 2% hits; AID 1159606; in the data active = inhibition above about 50%
CF NFkB block: cystic fibrosis NF-kB activation inhibition | KKLEB NF-kB-GFP reporter, PAF-induced, GFP fluorescence overnight | inhibition, % at 5 µM | 360,000 compounds, 0.86% hits | AID 588850;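 active = at least 50% inhibition at 5 µM, scaled per plate between neutral and stimulator controls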;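 note: PAF is a Pseudomonas aeruginosa culture filtrate used as stimulus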
HIF-2a block: HIF-2a inhibition; 360,000 compounds, 0.72% hits; 786-0 RCC cells HIF-2a reporter, luciferase luminescence, overnight; inhibition, % at 18.8 µM; AID 624352;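 active = inhibition of the luminescence signal of 40% or more relative to plate controls, in a single-dose primary screen at 18.75 µM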
TROY signal inh: TROY signaling inhibition. Q293 LMP1-TROYcd NF-kB luciferase reporter, 4 h. inhibition, % at 10 µM. 360,000 compounds, 0.98% hits;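 active = compounds whose plate-normalised and pattern-corrected inhibition of the luciferase reporter signal at the single screening dose is 50% or more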
KKLEB cytotox: counter-screen for CF NF-kB inhibitors: cytotoxicity; KKLEB CF airway cells viability, ATPlite luminescence, overnight; hits give low values; cells stimulated with P. aeruginosa culture filtrate; activity change (cytotoxicity), % at 5 µM; 360,000 compounds, 0.36% hits;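 active = corrected activity change at or below -50% at 5 µM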
Peg3 prom inh: Peg3 promoter activity inhibition. HeLa PEG-Prom luciferase reporter, luminescence, overnight. inhibition, % at 20 µM. 360,000 compounds, 1.7% hits. AID 588405;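 active = inhibition of at least 50% at 20 µM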
Large screens that a line does not name were inactive.

CC[C@@H](CO)C1CC2NC3CC4(c5ccccc5N(C)[C@@H]24)C(O)C31 (stereo not given in full)	none
O=C(Nc1ccc(Br)cc1)c1nn(C23CC4CC(CC(C4)C2)C3)cc1Br	none
Cc1c2ccncc2c(C)c2c1[nH]c1ccccc12	CF NFkB block 83.1, Peg3 prom inh 101.5
CC(=O)OC1C(O)C(C)OC(OC2C(OC(=O)C3CCC4C(C3)OC3(CC(OC(=O)/C=C/c5ccccc5)C(C)CO3)C43CO3)OC(C)C(O)C2OC(C)=O)C1O (stereo not given)	TWEAK-Fn14 inh 101.1, CF NFkB block 90.3, HIF-2a block 65.4, TROY signal inh 84.0, Peg3 prom inh 93.1
COC(=O)C1=C(c2ccc(S(C)(=O)=O)cc2)C[C@@H]2CC[C@H]1N2C(=O)NCCCOC(C)C	none
CC12CCC3C(CCCC4CC(=O)CCC43C)C1CCC2O (stereo not given)	none
COc1ccc(NC2=NCCCS2)cc1OC	none
CC12CN3CN(C1)CC(c1ccccc1)(C3)C2=O	TWEAK-Fn14 inh 87.9 (no result: TROY signal inh)
COC(=O)C1=C(c2ccc(OC(F)(F)F)cc2)C[C@@H]2CC[C@H]1N2C(=O)N1CCC(C)CC1	none
O=C1NC(=O)C(=Cc2ccc(SC3CCCCC3)o2)C(=O)N1	HIF-2a block 52.4
c1ccc(-c2ccc(-c3n(-c4ccccn4)c4ccccc4[n+]3-c3ccccn3)cc2)cc1	none
CC(C)CCC1(CCc2ccncc2)C(=O)NC(=O)NC1=O	none
CCOC(=O)[C@]12Cc3cc(OC)ccc3[C@H]1N(Cc1ccccc1)C(=O)c1cc(OC)ccc12	none (no result: CF NFkB block, KKLEB cytotox, Peg3 prom inh)
CN1CCN(Cc2ccc3ccccc3c2)CC1	none
O=[N+]([O-])c1ccc(NCc2ccc(Cl)cc2)c2ccncc12	TWEAK-Fn14 inh 50.6
O=C1NC(=O)C(=Cc2ccc(-c3ccc(Cl)cc3)o2)C(=O)N1	TWEAK-Fn14 inh 80, TROY signal inh 56, Peg3 prom inh 102
CCCCn1c(=O)c(C(=O)NC(C)c2ccccc2)c(O)c2ccccc21 (stereo not given)	none
COc1ccc(CCN)cc1OC	none
FC(F)(F)c1ccccc1CNCCc1c[nH]c2ccccc12	none
CCOc1ccc(-c2cc(C)[n+](CCc3ccc(OC)c(OC)c3)c(-c3ccc(OCC)cc3)c2)cc1	TROY signal inh 53.0, Peg3 prom inh 58.5
CCCC12CN3CCN(C1)CC(CCC)(C3)C2=O	none
Nc1c(C(=O)NCc2ccco2)c2nc3ccccc3nc2n1Cc1ccc(F)cc1	TROY signal inh 62.5
CCn1nc(-c2cccs2)nc2c(=O)n(C)c(=O)nc1-2	TWEAK-Fn14 inh 73.4, CF NFkB block 97.9, HIF-2a block 79.7, TROY signal inh 66.4, KKLEB cytotox -89.4, Peg3 prom inh 118.3
O=c1[nH]c(=O)n(Cc2ccco2)c(O)c1C=NCCN1CCNCC1	none
Cc1ccc(N2CCNCC2C)cc1 (stereo not given)	none
CN1CCN(c2cccc3c2C(=O)c2ccccc2C3=O)CC1	TWEAK-Fn14 inh 55, TROY signal inh 64
COc1ccc(C(CNC(=O)Cc2ccc(Cl)c(Cl)c2)N2CCCCC2)cc1 (stereo not given)	none
COC1CC2C=C(C)C=CC=CC(=O)NC(c3ccccc3)CC=CCCC(O)CC(=O)C2=C1O (stereo not given)	TWEAK-Fn14 inh 60, CF NFkB block 91, HIF-2a block 77, KKLEB cytotox -85, Peg3 prom inh 98
CCOC(=O)[C@]12Cc3cc(OC)ccc3[C@H]1N(CC(=O)OC)C(=O)c1cc(OC)ccc12	none (no result: CF NFkB block, KKLEB cytotox, Peg3 prom inh)
Cc1ccc(C[n+]2c(-c3ccc(C)cc3)cc(-c3ccc(C)cc3)cc2-c2ccc(C)cc2)cc1	TWEAK-Fn14 inh 92, CF NFkB block 57, HIF-2a block 90, KKLEB cytotox -64, Peg3 prom inh 97
c1ccc(C2(N3CCCCC3)CCCCC2)cc1	none
COC(=O)C1=Nc2ccccc2/C1=C\c1c(O)n(-c2ccc(Br)cc2)c(=O)[nH]c1=O	TWEAK-Fn14 inh 59
Cc1cc(OC(=O)CCNC(=O)OC(C)(C)C)c2c3c(c(=O)oc2c1)CCC3	TWEAK-Fn14 inh 62.9
O=C(O)c1cc[c]([Hg][Cl])cc1	TWEAK-Fn14 inh 64.6
CC(=O)NNC(=O)CN1C(=O)CN=C(c2ccccc2)c2cc(Br)ccc21	none
S=P(NCCSCc1ccccc1)(N1CC1)N1CC1	none
CCOC(=O)[C@]12Cc3cc(C)ccc3[C@H]1N(C1CCCCC1)C(=O)c1cc(OC)ccc12	TWEAK-Fn14 inh 100.7, HIF-2a block 84.7, TROY signal inh 54.3 (no result: CF NFkB block, KKLEB cytotox, Peg3 prom inh)
Cn1c(O)c(C=NCCN2CCN(C(=O)c3ccccc3)CC2)c(=O)n(C)c1=O	none
CCCCn1c(O)c(/C=C2/C=CC=N2)c(=O)[nH]c1=O	none
CC(C)(O)/C=C/C(=O)C(C)(O)C1C(O)CC2(C)C3CC=C4C(C=C(O)C(=O)C4(C)C)C3(C)C(=O)CC12C (stereo not given)	TWEAK-Fn14 inh 90, CF NFkB block 86, HIF-2a block 91, TROY signal inh 70, KKLEB cytotox -62, Peg3 prom inh 99
CC(=O)OC(C)(C)/C=C/C(=O)C(C)(O)C1C(O)CC2(C)C3CC=C4C(CC(O)C(=O)C4(C)C)C3(C)C(=O)CC12C (stereo not given)	TWEAK-Fn14 inh 63, CF NFkB block 89, HIF-2a block 78, TROY signal inh 61, KKLEB cytotox -83, Peg3 prom inh 97
C/C1=C\[C@@H](C)C/C=C/[C@H]2[C@@H]3O[C@]3(C)[C@@H](C)[C@H]3[C@H](Cc4c[nH]c5ccccc45)NC(=O)[C@]32C(=O)/C=C/C(=O)[C@@H]1O	CF NFkB block 72.7, HIF-2a block 76.3, KKLEB cytotox -52.6, Peg3 prom inh 97.5
CCCOC(=O)c1ccc(-[n+]2c(-c3ccccc3)cc(-c3ccccc3)cc2-c2ccccc2)cc1	TWEAK-Fn14 inh 62
c1ccc(N2C3C4CC(C5CCCC54)C32)cc1 (stereo not given)	none
CC(C)(C)NC(=O)Cn1cc(C(=O)c2ccccc2F)c2ccccc21	none
CC(=O)OC(C)(C)/C=C/C(=O)[C@](C)(O)C1[C@H](O)C[C@@]2(C)C3CC=C4C(C[C@H](O)C(=O)C4(C)C)[C@]3(C)C(=O)C[C@]12C (stereo not given in full)	CF NFkB block 84, HIF-2a block 72, KKLEB cytotox -89, Peg3 prom inh 104
CN1CCc2cc(O)cc3c2[C@H]1Cc1ccc(O)c(O)c1-3	KKLEB cytotox -76.8
CN(Cc1cccc(-c2cccnc2)c1)C(=O)Oc1ccc([N+](=O)[O-])cc1	TWEAK-Fn14 inh 83, TROY signal inh 56 (no result: CF NFkB block, KKLEB cytotox, Peg3 prom inh)
CC1CCCC(NC(=O)COC(=O)Cc2ccccc2)C1C (stereo not given)	none
C#CC[N+]1(C)[C@@H]2CC(OC(=O)C(CO)c3ccccc3)C[C@H]1C(O)C2 (stereo not given in full)	none
CN(C)c1ccc(-[n+]2c(-c3ccccc3)cc(-c3ccccc3)cc2-c2ccccc2)cc1	TWEAK-Fn14 inh 66.2, Peg3 prom inh 71.7
CCOC(=O)[C@]12Cc3cc(OC)ccc3[C@H]1N(C)C(=O)c1ccccc12	none (no result: CF NFkB block, KKLEB cytotox, Peg3 prom inh)
O=c1[nH]c(=O)n(-c2ccccc2)c(O)c1/C=C1/C(c2ccccc2)=Nc2ccccc21	CF NFkB block 60
